Reference: PubChem BioAssay AID1259412 (Laboratorio de Genomica e Expressao (LGE), UNICAMP, 2018)
The source made the active and inactive calls. No rule for the calls is given here.

How the values were obtained:
[1] = alternative oxidase inhibition and growth effect – profiling panel (AID 1259412); details: AOX-dependent respiration, at 500 µM; for growth (% of control): O2 uptake, measured here: growth; for O2 uptake (% of control): measured here: O2 uptake, control condition (no AOX);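 as to growth (% of control): growth monitored over 72 h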
[2] = test system: alternative oxidase (AOX); assay: as above; details: AOX-dependent respiration, at 500 µM, stronger effect = lower value
[3] = AOX-dependent treatment condition, stronger effect = lower value

Row | SMILES | growth (% of control) [1, 3] | growth (% of control) ([1]; control condition) | O2 uptake (% of control) ([1]; stronger effect = lower value) | O2 uptake (% of control) [2]
1 | O=C(Nc1cccc(F)c1)c1cccc(I)c1 | 64.5% | 86.5% | 76% | 23.7% (active)
2 | O=C(Nc1cccc(OCc2ccccc2)c1)c1cccc(I)c1 | 36.7% | 57% | 100% | 51.2% (active)
3 | O=C(Nc1cccc(Cl)c1)c1cccc(Cl)c1 | 48.1% | 80.2% | 89.8% | 9.19% (active)
4 | NC(=O)c1ccccc1NC(=O)c1cccc(I)c1 | 91.2% | 98.8% | 87.5% | 35.5% (active)
5 | O=C(Nc1cccc(C(F)(F)F)c1)c1ccccc1I | 14.6% | 92% | 79.2% | 14.3% (active)
6 | O=C(Nc1ccccc1)c1cccc(Br)c1 | 75% | 91.1% | 89.6% | 19.3% (active)
7 | O=C(Nc1ccc(N2CCOCC2)cc1)c1cccc(Br)c1 | 76.7% | 92.2% | 100% | 85% (active)
8 | NC(=O)c1ccccc1NC(=O)c1cccc(Cl)c1 | 65.4% | 68.9% | 85.8% | 41.6% (active)
9 | O=C(Nc1cccc(F)c1)c1cccc(Cl)c1 | 3.11% | 70.3% | 77.2% | 34.1% (active)
10 | Cc1cccc(C(=O)Nc2ccccc2)c1 | 50% | 83.2% | 103% | 42.3% (active)
11 | Nc1cccc(S(=O)(=O)c2cccc(NC(=O)c3cccc(F)c3)c2)c1 | 84% | 106% | 104% | 101% (inactive)
12 | O=C(NCc1ccc2c(c1)OCO2)c1cccc(Cl)c1 | 55.3% | 72% | 101% | 14.2% (active)
13 | Nc1cccc(S(=O)(=O)c2cccc(NC(=O)c3cccc(Cl)c3)c2)c1 | 94.1% | 83.7% | 110% | 98.3% (inactive)
14 | O=C(Nc1cccc(F)c1)c1ccccc1 | 83% | 92.8% | 102% | 43.6% (active)
15 | COc1cccc(C(=O)Nc2cccc(S(=O)(=O)c3cccc(N)c3)c2)c1 | 132% | 112% | 105% | 98.1% (inactive)
16 | COc1cccc(C(=O)Nc2cc(OC)c(OC)c(OC)c2)c1 | 104% | 89% | 101% | 77.6% (inactive)
17 | O=C(Nc1cccc(Br)c1)c1cccc(I)c1 | 103% | 98.1% | 89.6% | 20.2% (active)
18 | O=C(Nc1cccc(NC(=O)c2cccc(F)c2)c1)c1cccc(F)c1 | 113% | 133% | 97% | 51.3% (active)
19 | O=C(Nc1cccc(C(F)(F)F)c1)c1cccc(Cl)c1 | 37.9% | 93.2% | 93.2% | 15.8% (active)
20 | O=C(Nc1cccc(Cl)c1)c1cccc(Br)c1 | 71.8% | 101% | 85% | 15% (active)

Row | SMILES | growth (% of control) [1, 3] | growth (% of control) ([1]; control condition) | O2 uptake (% of control) ([1]; stronger effect = lower value) | O2 uptake (% of control) [2]
21 | N#Cc1cccc(C(=O)Nc2cccc(Cl)c2)c1 | 54.1% | 87.1% | 87.4% | 27.6% (active)
22 | O=C(Nc1cccc(C(F)(F)F)c1)c1cccc(Br)c1 | 58.1% | 99.1% | 80.2% | 22.3% (active)
23 | COc1cccc(C(=O)Nc2cccc(OCc3ccccc3)c2)c1 | 105% | 86.7% | 91.3% | 79% (active)
24 | CCN(CC)CCNC(=O)c1ccccc1 | 92.5% | 87.9% | 95.7% | 78.4% (active)
25 | COc1cccc(C(=O)Nc2cccc(C(F)(F)F)c2)c1 | 11.8% | 57.4% | 90.2% | 37.6% (active)
26 | Cc1cccc(C(=O)Nc2cccc(Cl)c2)c1 | 14.9% | 65.6% | 87.4% | 20.9% (active)
27 | N#Cc1cccc(C(=O)Nc2ccccc2)c1 | 58.9% | 89.5% | 105% | 69.6% (active)
28 | O=C(Nc1cccc(Cl)c1)c1cccc(F)c1 | 17.8% | 60.1% | 78.3% | 24.6% (active)
29 | O=C(Nc1cccc(OCc2ccccc2)c1)c1cccc(F)c1 | 86% | 81.9% | 97.4% | 41.2% (active)
30 | COc1cccc(C(=O)Nc2cccc(Br)c2)c1 | 51.9% | 92% | 85.8% | 27.5% (active)
31 | Cc1cccc(C(=O)Nc2ccccc2C(N)=O)c1 | 74.2% | 73.9% | 92.4% | 60.2% (active)
32 | O=C(Nc1ccc(N2CCOCC2)cc1)c1ccccc1 | 85.7% | 87.8% | 93.3% | 93.8% (inactive)
33 | N#Cc1cccc(C(=O)Nc2cccc(I)c2)c1 | 103% | 117% | 87.8% | 32.6% (active)
34 | COc1cccc(C(=O)Nc2cccc(F)c2)c1 | 7.84% | 32.6% | 79.2% | 44.5% (active)
35 | O=C(Nc1ccc(N2CCOCC2)cc1)c1cccc(F)c1 | 94.7% | 90.8% | 104% | 86.3% (inactive)
36 | COc1cccc(C(=O)Nc2ccccc2)c1 | 43.8% | 60.4% | 95.1% | 57.1% (active)
37 | O=C(Nc1cccc([N+](=O)[O-])c1)c1cccc(Br)c1 | 74.5% | 80.8% | 95.1% | 23.6% (active)
38 | O=C(Nc1ccc(N2CCOCC2)cc1)c1cccc(Cl)c1 | 89.6% | 92.8% | 90.9% | 81.3% (active)
39 | COc1cccc(C(=O)Nc2cccc(Cl)c2)c1 | 0% | 33% | 76.3% | 33.2% (active)
